# Data published in the supplement of paper PMC8726507.
# Test system: Plasmodium falciparum NF54-HGL (transmission to Anopheles stephensi)
# Test: percentage of barcode signal found in uninfected mosquitoes (transmission-blocking activity); higher = stronger blocking of transmission to mosquito, active = 80 or more
# Details: 10 µM; gametocyte preincubation time 24 h; readout time post-feed 8 days
# Method: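 The mixture was fed to Anopheles stephensi in 96-well plates as blood meals tagged with DNA-barcoded Asaia bacteria. Eight days later, mosquitoes were classed infected or uninfected by luminescence (mean + 5 SD of unfed controls). Barcodes were quantified by Luminex MagPlex-TAG in the pooled uninfected and infected Asaia cultures, background-corrected, and the score is % of barcode signal in uninfected mosquitoes = 100*Iu/(Iu+Ii).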
row,Compound,percentage of barcode signal found in uninfected mosquitoes
1,Cc1nc(-c2ccccn2)nc(NCCc2ccc(S(C)(=O)=O)cc2)c1Cl,67% (inactive)
2,CCn1cnc2c(Nc3cc(F)cc(F)c3)nc(C#N)nc21,33.6% (inactive)
3,NCC(=O)N1CCn2c(nc(-c3ccccc3)c2Nc2ccc3c(c2)OCO3)C1,80.9% (active)
4,Cc1ccc(S(=O)(=O)N2CCN(C(=O)c3cc(-c4ccccc4)[nH]n3)CC2)cc1,69.8% (inactive)
5,Cc1cc(C(=O)Nc2ccc(-c3ccccc3)cc2)no1,64% (inactive)
6,NS(=O)(=O)c1cncc(-c2ccc3nccc(-c4cn[nH]c4)c3n2)c1,78.5% (inactive)
7,COC(=O)C1=C(C)NC(C)=C(C(=O)OC(C)C)C1c1cccc2nonc12 (stereo not given),57.4% (inactive)
8,CCCn1c(CNc2ccccc2O)nc2ccccc21,34.7% (inactive)
9,O=C(NCCc1c[nH]c2ccccc12)c1cc2ccccc2oc1=O,-1.49% (inactive)
10,O=C(Nc1nnc(-c2ccc(Cl)s2)o1)c1ccc(Cl)s1,0.515% (inactive)
11,CC1COC2(CCN(c3nc(=O)c4cc(C(F)(F)F)cc([N+](=O)[O-])c4s3)CC2)O1 (stereo not given),26.7% (inactive)
12,CN1CCCC1CCO[C@](C)(c1ccccc1)c1ccc(Cl)cc1 (stereo not given in full),87.8% (active)
13,Cc1ccc2cc(C3NC(=O)c4ccccc4N3)c(Cl)nc2c1 (stereo not given),71.8% (inactive)
14,Cc1cc2nc(NC(=O)C(C)(C)C)nc(Cl)c2n1Cc1ccc(Cl)cc1,79.6% (inactive)
15,Cc1cc2ccccc2n1CC(=O)N1CC(C(=O)N2CCCCC2)Oc2ccccc21 (stereo not given),34.8% (inactive)
16,CCCNC(=O)N1CCC2(CC1)CC(=O)c1cc(C)ccc1O2,11.9% (inactive)
17,O=C(NC1CC1)c1ccc(N2CCC(Cc3ccccc3)CC2)nc1,77.8% (inactive)
18,COc1ccc(-c2cnc3ccc(NCc4ccc(S(N)(=O)=O)cc4)nn23)cn1,68.2% (inactive)
19,O=C(Nc1ccc(N2CCNCC2)cc1)c1ccn2ncc(-c3cccc(Cl)c3)c2n1,81.5% (active)

# Same assay, conditions: 20 µM; gametocyte preincubation time 24 h; readout time post-feed 8 days
row,Compound,percentage of barcode signal found in uninfected mosquitoes
1,CC1(C)Cc2c(c(N3CCOCC3)nc3snc(Br)c23)CO1,97% (active)
2,CN1CCN(c2nccc3[nH]c(-c4cccc(F)c4)cc23)CC1,-0.815% (inactive)
3,COc1cc(C2=NCCN2)ccc1-c1cn(-c2cccc(C3=NCCN3)c2)nn1,46% (inactive)
4,c1ccc2c(c1)CN(CC1CC1)CC1(CCN(Cc3c[nH]c4cnccc34)CC1)O2,30.7% (inactive)
5,O=C(OCc1ccccc1)N1CCC(c2cc(-c3ccncc3)c(-c3ccc(F)cc3)[nH]2)CC1,16.8% (inactive)
6,CC(c1cc(Cl)cc(Cl)c1)N(C)c1ncc2c(N)nc(N)nc2n1 (stereo not given),0.441% (inactive)
7,O=C(c1ccc(F)cc1)N(CCNc1ccccc1)c1ccccc1,7.39% (inactive)
8,CC(=O)Nc1ccc(-c2noc(CC3CCCN(Cc4cccc(F)c4C)C3)n2)cc1 (stereo not given),0.0253% (inactive)
9,Clc1cccc(CO[C@H]2CCc3ccccc3[C@@H]2n2ccnn2)c1,-1.12% (inactive)
10,NC(=O)c1cc(-c2ccsc2)ccc1OCCOc1ccccc1,12.1% (inactive)
11,O=C(Nc1ccc(C(F)(F)F)c(C(F)(F)F)c1)c1cc(Cl)ccc1O,69.4% (inactive)
12,Cc1ccccc1C(=O)N1N=C(Nc2ccccc2)SC1(C)C,-0.332% (inactive)
13,CCc1ccccc1-n1c(C)cn2c3c(=O)n(C(C(=O)OC)C(C)C)c(=O)n(C)c3nc12 (stereo not given),54.1% (inactive)
14,OCc1ccc(-c2cncc(Nc3cccc(Cl)c3)c2)cc1,4.28% (inactive)
15,CCC(C)NC(=O)c1ccc(NC(=O)C2(c3ccccc3)CCCC2)cc1 (stereo not given),47.5% (inactive)
16,O=C(NCc1cc(Cl)cc(Cl)c1)c1c(C(F)(F)F)nc2ccccn12,20% (inactive)
17,Clc1ccc(Cl)c(CO[C@H]2CCCC[C@@H]2n2ccnc2)c1,19.9% (inactive)
18,COc1cccc(-n2nnnc2S(C)(=O)=O)c1,70.1% (inactive)
19,Cc1cc(Cl)ccc1NC(=O)CCc1ccc(S(=O)(=O)NCC(C)C)cc1,0.0223% (inactive)
20,Clc1ccc(CN2CCN(C3=NCCN3)CC2)cc1Cl,4.45% (inactive)
21,COc1ccc2nc(C)cc(OCC(=O)NCc3ccccc3)c2c1,2.14% (inactive)
